Here are results for 15 molecules from PubChem BioAssay (NCI).

Compounds without any hit were thinned out: in the full panel of roughly 83,000, 20% have a hit.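 Testing used 96-well plates and a 48-hour single-concentration exposure. Example: -40 means 40% of the starting cells died.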 Unmarked numbers belong to inactive results. Active and inactive are the calls of the source. The calls were made as follows: active = growth percent below 10; inactive = the rest.

The subject of the test is HL-60(TB) leukemia. Put plainly: NCI-60 one-dose screen, 48 h (100 = growth as untreated, 0 = no growth, -100 = all killed). The note with it: 10 µM unless noted.
As to `Nc1nc2c(s1)CCc1c-2c(Br)n(Cc2ccccc2)c1Br`, the growth is 51.6%. The same measure for `C=C1C(=O)O[C@H]2[C@H](O)[C@@H](C)CCC/C(C)=C/CC[C@@]3(C)O[C@@H]3C[C@@H]12`: 92.5%; for `O=C(N/N=C/C=C/c1ccc([N+](=O)[O-])o1)c1cc2ccccc2cc1O`: 3.51% (active); for `CC(=O)C1CCC(C)=CC1=O` (stereo not given): 119%. The figure for `COc1ccc2nc(-c3ccc(-n4cncc4-c4ccc(OC)c(N)c4)cc3)sc2c1` is 80.7%; for `COc1cc(-c2nc(-c3nnc(-c4cccnc4)o3)c3ccccn23)cc(OC)c1OC` it is 95.7%; for `Cc1cc([N+](=O)[O-])ccc1NC(=O)c1ccc2c(c1)nc(-c1ccccc1)n2C1CCCCC1` it is 64.7%. Consider `O=C(NCc1cccnc1)/C(=C\c1ccc(Br)cc1)S(=O)(=O)c1ccccc1`, for which the growth was 17.4%. The figure for `CC(=O)c1cc2c(N)c(C(=O)Nc3cccc4ccccc34)sc2nc1C` is -10.7% (active). In the case of `CCCCn1c(-c2cccc(OC)c2)nc2cc(OC)c(OC)cc2c1=O`, the growth is 78.3%. The figure for `CCOc1c(Br)cc(C2C(C(=O)OC)=CN(C)C=C2C(=O)OC)cc1OC` is 35.5%; for `c1ccc2c(-c3nc(-c4c[nH]c5ccncc45)cs3)c[nH]c2c1` it is 45.9%. The figure for `NC(CCCC(N)C(=O)c1ccccc1)C(=O)O` (stereo not given) is 94.3%; for `COc1cc(-c2nn(-c3ccc(C)cc3)cc2C(=O)O)ccc1O` it is 82.2%. Consider `Cc1ccc(NC(=O)Cn2c(Br)nc3c2c(=O)n(C)c(=O)n3C)cc1`, for which the growth is 102%.
